# Most compounds without a hit are left out; they make up all but 4.7% or so of the library.
# tim10-1 inh = growth inhibitors of tim10-1 mutant yeast, primary screen, luminescence, uHTS | 330,000 tested, 2.2% active | S. cerevisiae tim10-1 ts strain growth, BacTiter-Glo, 24 h | AID 463190, 2010 | inhibition, % at 20 µM;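 active = inhibition of at least 40%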;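 note: mutant grown at 25 °C; 0% = DMSO wells with yeast and 100% = wells holding no yeast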
# TIM10 inh = growth inhibitors of isogenic TIM10 control yeast, primary screen, counter-screen for tim10-1 yeast inhibitor project, luminescence, uHTS | inhibition, % at 10 µM | S. cerevisiae TIM10 strain growth, BacTiter-Glo luminescence, 24 h | 330,000 tested, 1.4% active | AID 463195, 2010;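 active = inhibition of 40% or more at the single tested concentration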;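 note: wild-type TIM10 isogenic control strain grown at permissive 25 °C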
# SKKanGAS inh = S. pyogenes SKKanGAS growth inhibitors in kanamycin, primary screen, streptokinase expression inhibitor project, SKKanGAS strain, BacTiter-Glo luminescence. 6 h. inhibition, % at 7.5 µM. 300,000 tested, 1.3% active. AID 1662, 2009;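 active = mean replicate score, as percent of positive control median, at least 50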;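 note: strain carries kanamycin resistance gene driven by streptokinase promoter and grows in 40 µg/ml kanamycin; loss of luminescence reflects streptokinase promoter inhibition or plain growth inhibition; 0% = median of DMSO wells and 100% = positive control at its reference dose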
# PfHsp90 set2 = growth inhibition of PfHsp90-expressing yeast, primary screen, antimalarial PfHsp90 inhibitor project, S. cerevisiae, BacTiter-Glo luminescence, single point, set 2; BacTiter-Glo ATP, 48 h; yeast lacking PDR1 and PDR3 efflux regulators; inhibition, % at 9.4 µM; 310,000 tested, 0.32% active; AID 504621, 2011;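 active = every replicate shows inhibition above about 80%, whatever the replicate mean, limit read from the data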;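 note: 0% = DMSO neutral controls and 100% = 20 µM radicicol positive controls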
# tim23-1 inh = growth inhibitors of tim23-1 mutant yeast, primary screen, luminescence, uHTS. S. cerevisiae tim23-1 growth, BacTiter-Glo luminescence, 24 h. inhibition, % at 20 µM. 330,000 tested, 1.3% active. AID 463212, 2010;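 active = growth inhibition of the mutant yeast at or above 50%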;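 note: temperature-sensitive mutant grown at 25 °C; plate controls were DMSO-treated mutant yeast for no effect and medium wells lacking yeast for full effect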
# ATG4B inhibitor = ATG4B protease inhibitors, primary screen, biochemical, fluorescence, uHTS. inhibition, % at 8.33 µM. ATG4B cleavage of LC3-PLA2, NBD-HPC fluorescence, 1 h. 340,000 tested, 0.51% active. Cysteine protease ATG4B (Homo sapiens), Q9Y4P1; in the data active = inhibition above about 40%
# Target sequence (Q9Y4P1 whole entry, looked up): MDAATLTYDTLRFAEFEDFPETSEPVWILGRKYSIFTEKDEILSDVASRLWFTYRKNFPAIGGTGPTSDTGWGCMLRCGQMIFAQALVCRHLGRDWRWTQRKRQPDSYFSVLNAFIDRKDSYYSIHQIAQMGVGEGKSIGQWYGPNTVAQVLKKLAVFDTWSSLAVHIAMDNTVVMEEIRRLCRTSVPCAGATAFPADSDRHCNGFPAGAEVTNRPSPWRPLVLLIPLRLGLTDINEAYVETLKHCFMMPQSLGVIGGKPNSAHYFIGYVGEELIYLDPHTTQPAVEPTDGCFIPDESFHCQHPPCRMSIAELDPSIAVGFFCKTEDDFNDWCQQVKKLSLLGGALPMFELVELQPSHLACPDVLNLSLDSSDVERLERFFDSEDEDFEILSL
# tim10-1 conf = growth inhibitors of tim10-1 mutant yeast, confirmation, single concentration, luminescence, S. cerevisiae. inhibition, % at 20 µM. shares compounds with tim10-1 inh. 7,400 tested, 56% active. S. cerevisiae tim10-1 ts strain growth, BacTiter-Glo, 24 h;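 active = inhibition of yeast growth at or above a set limit in either of two repeat tests at 20 µM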;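 note: tim10-1 mutant grown at permissive 25 °C to find synthetic lethal compounds; 0% = DMSO yeast wells and 100% = medium wells without yeast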
# tim10 confirm = growth inhibitors of wild-type TIM10 yeast, confirmation, counter-screen for tim10-1 synthetic lethality project, single concentration, luminescence, S. cerevisiae | shares compounds with TIM10 inh | S. cerevisiae tim10 strain growth, BacTiter-Glo luminescence, 24 h | inhibition, % at 10 µM | 4,600 tested, 63% active | AID 463215, 2010;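 active = inhibition of yeast growth at or above a set limit in either of two replicates at 10 µM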;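 note: this counterscreen used the strain with wild-type TIM10; 0% = yeast with DMSO and 100% = medium wells lacking yeast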
# tim23-1 conf = tim23-1 mutant yeast growth inhibitors, confirmation, luminescence, single concentration; shares compounds with tim23-1 inh; 4,400 tested, 83% active; AID 463218, 2010; S. cerevisiae tim23-1 growth, BacTiter-Glo luminescence, 24 h; inhibition, % at 20 µM;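 active = inhibition above about 39% in either of two replicate wells at 20 µM, limit read from the data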;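 note: temperature-sensitive tim23-1 mutant grown at 25 °C; 0% = DMSO wells with yeast and 100% = medium wells without yeast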
# The depositor's hits bear a star; ? = inconclusive; . = not tested or not shown.
SMILES,tim10-1 inh,TIM10 inh,SKKanGAS inh,PfHsp90 set2,tim23-1 inh,ATG4B inhibitor,tim10-1 conf,tim10 confirm,tim23-1 conf
CCOC(=O)c1sc2nc3c(SCC(=O)O)cc(C(=O)c4ccccc4O)cn3c(=O)c2c1C,-11,14,5,-15,-7,13,.,.,.
COc1ccc(-c2cc(C(=O)N3CCCCCC3)c3ccccc3n2)c(OC)c1,42*,22,2,9,54*,-9,22,.,48*
COC(=O)c1ccc2c(c1O)C(=O)c1ccccc1C2=O,80*,91*,70*,-102,77*,-4,75*,91*,82*
Cc1cc(NC(=O)OC2CCCCC2)ccc1[N+](=O)[O-],49*,34,7,-26,53*,9,25,.,55*
CN=C1S/C(=C\c2ccc(O)c(Br)c2)C(=O)N1C,56*,37,29,28,62*,-3,50*,.,63*
COc1ccc(CCNC(=O)C2CCN(S(=O)(=O)c3ccc(C)cc3)CC2)cc1OC,21,5,-1,11,1,-1,.,.,.
O=C(Nc1ccc(Cl)c(Cl)c1)N1N=CCC1c1ccccc1 (stereo not given),56*,33,-4,3,52*,-5,46*,.,57*
CCc1ccc(OCC(=O)Nc2ccc(CN3CCCCC3)cc2)cc1,-11,-13,-10,9,-25,-5,.,.,.
Cc1c(Br)c([N+](=O)[O-])nn1CC(=O)N1CCc2ccccc21,1,-6,-13,20,-5,4,.,.,.
CCCCCCCCCCn1c2c(c(=N)c3c1CCC3)CCC2,65*,39,?,7,83*,19,30,.,76*
Cc1cccc(CSc2nc3c(c(-c4cccs4)c2C#N)CN(C)CC3)c1,20,22,-4,-13,23,1,.,.,.
Cc1ccc(-n2cc(-c3ccccc3)c3c(=O)[nH]cnc32)cc1,48*,49*,5,-49,57*,6,32*,-39,43*
Cc1ccc(C)c(C(=O)O/N=C(\N)c2ccc(Br)cc2)c1,57*,87*,3,-4,86*,-7,33*,87*,61*
N/C(=N\OC(=O)c1ccc(Cl)cc1)c1[nH]ncc1Br,66*,43*,1,19,60*,3,63*,37*,59*
N#Cc1c(-c2ccc(F)cc2)nc2n(c1=O)CCS2,7,-3,4,-10,8,-10,.,.,.
C(=N\Nc1nc(N2CCOCC2)nc(N2CCOCC2)n1)/c1ccco1,-8,9,-6,.,6,.,.,.,.
Cc1ccccc1OCCN1C(=O)C(=O)c2cccc(C)c21,45*,23,1,0,60*,10,26,.,33
Cc1ccc(NC(=O)CSc2ncccn2)cc1F,-7,-6,1,3,-2,-2,.,.,.
C/C(=N\NC(N)=O)c1ccccc1,-2,0,-19,-29,0,-8,.,.,.
